Assay outcomes (PubChem BioAssay)
Chronic BCR inh – chronic active BCR signaling inhibition; ABC-DLBCL IkBa-CBG/CBR reporter, luminescence ratio, 4 h; Potency, µM (series often up to 46.1 µM), hits mostly inhibitors; hit rate 0.05% among 340,000; active = well fitted inhibition curve with a large enough effect in the signal ratio, with a control signal flat, not every such curve was filed as active; inconclusive = small, poorly fitted or top-dose-only effect, or effect the other way, or a change in a side signal; the % refers to the signal ratio
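Doxycycline induced both beetle luciferases in TMD8 lymphoma cells; IKK-driven degradation limits the IkappaBalpha-fused green signal, while red luminescence normalises for cell number and nonspecific effects. Compounds tested up to 46 uM, 4 hrs.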
BRCA1 expr up – increases BRCA1 expression | MCF7-BRCA1-FFLuc reporter, luminescence, 48 h; response scale: scaled: vehicle 0%, 10 µM genistein 100% | Potency, µM (doses to about 46.1 µM), hits mostly activators | hit rate 1.1% among 380,000 | AID 624202; also: nearly all actives have a fitted effect of over 80% in size
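Compounds are tested at multiple concentrations on MCF7 BRCA1-luciferase reporter cells seeded at 2000 per well; after 48 h, a single luminescence end-point is taken and curves fitted to the normalized data.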
IL2 activator – activators of IL-2 | activation, % (series mostly up to about 46 µM) | AID 652025 | hit rate 0.065% among 360,000 | IL-2 activation reporter assay, cell-based qHTS; stimulated with anti-CD3/CD4/CD28 beads; in transgenic mouse T cells; in the data active = activation above about 50%; inconclusive = mostly about 30% to 49%
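Readout is EGFP and DsRed signal by fluorescent plate cytometry after 18 h at 37 degrees C. Transgenic mouse T cells (750/well) received compound for 60 min before bead stimulation (anti-CD3, anti-CD4, anti-CD28); memory T cells served as non-tolerant control.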
Mito fusion yeast – blocks mitochondrial division or promotes mitochondrial fusion; S. cerevisiae fusion-defective mutant growth rescue, CellTiterGlo 48 h; hit rate 0.23% among 320,000; AID 485298; Potency, µM (doses to about 46.1 µM), most hits filed as activators; also: nearly all actives have a fitted effect of over 45% in size
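Temperature-sensitive fusion-defective S. cerevisiae (e.g. fzo1-1, mgm1-5) were grown with compound in YPEG medium (3% ethanol, 3% glycerol) for 48 hours at 37C. Growth rescue was measured as viability by CellTiterGlo luminescence after 10 minutes at ambient.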
TCR activator – activates T cell receptor signaling | primary human leukocytes, anti-CD3, IL-2 HTRF, 48 h | Potency, µM (highest dose often 9.22 µM), hits mostly activators | 330,000 tested, under 10 active
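Primary human leukocytes were stimulated with a-CD3 beads plus compounds for 48 hr without co-stimulation; secreted IL-2 was quantified by HTRF using a-IL-2-K (europium cryptate) and a-IL-2-d2, excited at 320nm with acceptor emission read at 665nm.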
PTHR1 agonist – activates the human parathyroid hormone receptor PTHR1 | AID 743266 | Potency, µM (titrated, usually from 115 µM), actives largely listed as activators | HEK293 GP2 PTHR1 cells, GloSensor cAMP luminescence, 1 h | hit rate 0.075% among 410,000; also: nearly all actives have a fitted effect of over 55% in size
Target sequence (Q03431 whole entry, looked up): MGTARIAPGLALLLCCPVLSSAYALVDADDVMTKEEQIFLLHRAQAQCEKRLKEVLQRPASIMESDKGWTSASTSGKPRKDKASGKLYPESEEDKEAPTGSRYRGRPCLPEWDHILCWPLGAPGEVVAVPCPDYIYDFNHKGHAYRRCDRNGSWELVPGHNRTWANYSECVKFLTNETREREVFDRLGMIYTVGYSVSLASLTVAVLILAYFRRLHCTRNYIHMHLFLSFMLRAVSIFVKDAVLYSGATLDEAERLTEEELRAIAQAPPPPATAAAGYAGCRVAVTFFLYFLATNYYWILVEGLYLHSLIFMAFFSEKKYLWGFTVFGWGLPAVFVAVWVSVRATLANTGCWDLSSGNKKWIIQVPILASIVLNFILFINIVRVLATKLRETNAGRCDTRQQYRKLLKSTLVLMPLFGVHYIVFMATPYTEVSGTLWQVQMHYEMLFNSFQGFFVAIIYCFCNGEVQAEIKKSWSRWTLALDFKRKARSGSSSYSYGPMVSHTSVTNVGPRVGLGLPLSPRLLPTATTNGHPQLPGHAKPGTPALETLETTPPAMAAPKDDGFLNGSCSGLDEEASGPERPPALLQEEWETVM
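HEK-293-derived GP2 cells expressing PTHR1 and a GloSensor cAMP reporter, 3,000/well, plated overnight, given luciferin plus IBMX (each 0.5 mM as added) for 1 h at 37 °C, then compound for 1 h at 37 °C. Luminescence was read after 15 min at room temperature.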
A number is an active result; – = inactive; ? = inconclusive; · = no result shown. Most compounds without a hit are left out; they make up all but 1.3% or so of the library. Unless noted, calls follow the shape of the dose curve; as a rule, active = well fitted curve in the direction sought with a large enough effect; inconclusive = small, poorly fitted or top-dose-only effect, or another doubt; inactive = no such curve, though single readings can be large; an effect the other way counts as inactive or inconclusive.

SMILES | Chronic BCR inh | BRCA1 expr up | IL2 activator | Mito fusion yeast | TCR activator | PTHR1 agonist
Cc1nc(Cl)sc1C(=O)Nc1cccc2ccccc12 | – | – | – | – | – | –
Fc1ccccc1CSc1nnc(-c2cccnc2)o1 | – | 7.1µM | – | – | – | –
O=C(NNC(=O)OCc1ccccc1)OCc1ccccc1 | · | – | – | · | – | –
O=[N+]([O-])c1ccc(Nc2nc(N/N=C/c3cccc(F)c3)nc(N3CCCC3)n2)cc1 | ? | – | – | 16µM | – | –
Cc1ccc2c(c1)N=C(c1ccccc1)CC(C(Cl)Cl)=N2 | ? | – | – | – | – | –
Clc1cccc(Cl)c1CNC1CCCC1 | ? | – | 104 | – | – | –
COc1ccc(OC)c(NC(=O)c2cc(-c3cc(Cl)ccc3O)n[nH]2)c1 | ? | – | – | – | · | –
COc1cccc(/C=N/Nc2nc(Nc3ccc([N+](=O)[O-])cc3)nc(N3CCCC3)n2)c1O | ? | – | – | – | – | –
O=C(Nc1cccc(-c2ccc(N3CCOCC3)nn2)c1)c1ccc(Cl)cc1 | – | – | – | – | – | –
C=C1CCC2C(C)(C)[C@@H](O)CC[C@@]2(C)[C@@H]1COc1ccc2ccc(=O)oc2c1 (stereo partly drawn) | ? | – | – | – | – | –
CN(C)S(=O)(=O)c1cccc(-c2nnc(SCC(=O)NCCCCCC(=O)O)n2-c2ccc(F)cc2)c1 | ? | – | – | – | – | –
Cc1cc(C(=O)COC(=O)c2ccccc2O)c(C)n1Cc1cccs1 | – | – | – | – | – | –
Cc1[nH]n(-c2cccc(Cl)c2)c(=O)c1C=NCC(C)C | – | 10µM | – | – | – | –
CN(C)S(=O)(=O)c1ccc(C(=O)Nc2ccccn2)cc1 | – | 14µM | – | – | – | –
COc1cccc(NC(=O)Nc2ccc3c(c2)nnn3C)c1 | ? | 7.94µM | – | – | – | –
CCN(CC)C(=O)c1sc2nc(-c3ccc(OC)cc3)cn2c1C | ? | 2.8µM | – | – | – | –
Cc1cccc(-n2c(SCC(=O)Nc3ncc(Cl)cc3Cl)nc3ccccc32)c1 | ? | – | – | 22µM | – | –
CCN1CCN(C(=O)c2cc3ccc(OC)cc3[nH]2)CC1 | ? | 11µM | – | – | – | –
Cc1ccccc1NC(=O)CSc1nc2ccc(NC(=O)c3cccs3)cc2s1 | · | – | · | · | · | –
COc1ccc(/C=C/C(=O)Nc2ccccc2C(F)(F)F)cc1 | ? | 3.2µM | – | – | – | –
Cc1c(C(=O)O)cccc1-c1ccc(/C=N/Nc2ccc(Br)cc2)o1 | – | – | – | 20µM | – | –
CCCCc1ccc(-c2csc(/C(C#N)=C\c3ccco3)n2)cc1 | ? | 10µM | – | – | – | –
CC(C)(C)C(O)C(Cc1ccccc1Cl)n1cncn1 (stereo not drawn) | – | – | – | 10µM | – | –
Cc1ccc(SCc2ccc(C(=O)N3CCCC3)cc2)cc1 | ? | 11.2µM | – | – | – | –
N=C1S/C(=C\c2cn[nH]c2-c2ccc(F)cc2)C(=O)N1c1ccccc1F | ? | 7.08µM | – | – | – | –
SMILES | Chronic BCR inh | BRCA1 expr up | IL2 activator | Mito fusion yeast | TCR activator | PTHR1 agonist
O=C(NCCC1=CCCCC1)c1ccc2c(c1)N(Cc1cccc(Cl)c1)C(=O)c1ccccc1S2=O (stereo not drawn) | ? | · | · | · | · | –
CCc1nnc(NC(=O)c2ccc(COc3ccccc3)o2)s1 | – | – | – | – | – | –
Cc1ccc(SCc2ccc(C(=O)Nc3nccs3)o2)cc1 | ? | ? | – | – | – | –
O=C1CCN(Cc2ccc(O)cc2)CCN1[C@H](CO)c1ccccc1 | – | – | – | – | – | –
CCCCn1nnnc1C1(C)CCC(=O)N1CCOC (stereo not drawn) | · | – | – | · | · | –
O=C(NCc1ccccn1)c1ccc(N2CCCC2=O)cc1 | – | 13µM | – | – | – | –
COc1ccccc1NC(=S)N(Cc1ccccc1)Cc1ccccn1 | – | – | – | – | – | –
CN(C)c1ccc(/C=N/NC(=O)c2ccn(C)n2)cc1 | ? | ? | – | – | – | –
CC(=O)Oc1ccccc1C1=NN(C(=O)/C=C/c2ccccc2)C(c2ccccc2)C1 (stereo not drawn) | ? | – | – | 15.8µM | – | –
COc1ccc(C(=O)Nc2ccccc2C(=O)Nc2cc(C)ccn2)cc1 | ? | 2.24µM | – | – | · | –
COc1ccccc1/C=C/C(=O)NCCC1=CCCCC1 | ? | 2.8µM | – | – | – | –
Cc1[nH]c2ccccc2c1C(=O)C(C)Sc1nc2ccccc2c(=O)n1Cc1cccnc1 (stereo not drawn) | · | – | · | · | · | ·
CCOC(=O)c1c(C)[nH]c(C)c1S(=O)(=O)N(C)CC(=O)Nc1ccc(C)cc1C | · | – | · | · | · | –
COc1ccc(-c2nnc(SCC(=O)c3cccs3)o2)cc1 | – | 7.08µM | – | – | – | –
Cc1ccc(NC(=O)COC(=O)c2ccccc2OCC(=O)Nc2ccc(Br)cc2)c(Br)c1 | · | – | · | · | · | ·
CC[C@H](C)[C@@H](C(=O)NCCCCCCCCCCC(=O)N1CCNCC1)n1cc(CCCCN=C(N)N)nn1 | – | – | – | – | – | –
CCCc1cc2c(=O)c(-c3ccccn3)c(C)oc2cc1O | ? | – | – | – | – | –
CC(/C=C/c1ccccc1)=N/O | – | – | – | – | – | –
O=C(CCc1ccccc1)Nc1ccc2c(c1)OCO2 | ? | – | – | – | – | –
Clc1cccc(Nc2nnc(-c3ccccc3)c3ccccc23)c1 | · | – | · | · | · | ·
Cc1ccc(C(=O)OCC(=O)N2CCOCC2)c(C)c1 | – | – | – | – | – | –
CN(C(=O)Nc1ccc(Cl)c(Cl)c1)c1ccccc1C(=O)O | – | – | – | 18µM | – | –
CCNC(=S)NNC(=O)c1cc(-c2cccc(C)c2)nc2ccccc12 | ? | 4.47µM | – | – | · | –
O=C(Nc1cccc(Cl)c1)c1cccc(N2C(=O)C3CC=CCC3C2=O)c1 (stereo not drawn) | – | – | – | – | – | –
COc1cc(OC)cc(C(=O)NC2=NCCS2)c1 | ? | – | – | – | – | –
SMILES | Chronic BCR inh | BRCA1 expr up | IL2 activator | Mito fusion yeast | TCR activator | PTHR1 agonist
COc1cc2nc(N3CCOCC3)nc(NC(C)C)c2cc1OC | · | – | · | · | · | ·
CC(C)n1c(O)c(N=NC(=O)CNC(=O)Cc2ccc(Cl)cc2)c2ccccc21 | – | – | – | – | – | –
CCN(CCC#N)c1ccc(/C=C/c2ccnc3ccccc23)cc1 | · | – | · | · | · | ·
O=C(Nc1ccc(N2CCCC2)c(Cl)c1)c1ccccc1F | · | 3.2µM | – | · | · | –
C=CCN1CCc2c(cc(O)c(O)c2Br)[C@@H](c2ccccc2)C1 | · | – | – | 16µM | – | –
COc1ccc(C(=O)NC2=NCCS2)cc1 | – | 3.2µM | – | – | – | –
